# The supplement of paper PMC7411640
# Counter-ions that a name gives are not always drawn.
# Test system: MDA-MB-468
# Assay: phospho-S6 immunofluorescence (DAPI-normalised), per-plate z-score; higher = higher phospho-S6 signal (less pathway suppression)
# Conditions: co-treatment: GDC0941 450 nM; 24 h
# Protocol: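 GPCR-targeted compound library (MedChemExpress HY-L006) tested on MDA-MB-468 PTEN-null TNBC cells in 384-well plates at 0.1, 1 or 10 uM, combined with vehicle, GDC0941 450 nM or lapatinib 1 uM, for 24 h. Phospho-S6 (S240/244) immunofluorescence normalised to DAPI and expressed as a per-plate z-score; values are the mean of biological triplicates.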
row,SMILES,phospho-S6 immunofluorescence (z-score)
1,CNS(=O)(=O)CCc1ccc2[nH]cc(C3CCN(C)CC3)c2c1 [Naratriptan (hydrochloride)] (compound 10 µM),-0.23
2,CC(C)C(=O)OCC(=O)[C@@]12O[C@H](C3CCCCC3)O[C@@H]1C[C@H]1[C@@H]3CCC4=CC(=O)C=C[C@]4(C)[C@H]3[C@@H](O)C[C@@]12C [Ciclesonide] (compound 10 µM),-3.85
3,O=C1Cc2cc(CCN3CCN(c4nsc5ccccc45)CC3)c(Cl)cc2N1 [Ziprasidone (hydrochloride monohydrate)] (compound 10 µM),-5.1
4,COc1cc(N)cn[n+]1-c1ccccc1 [Amezinium (methylsulfate)] (compound 10 µM),-0.21
5,COc1cc2c(cc1OC)CC(=O)N(CCCN(C)C[C@H]1Cc3cc(OC)c(OC)cc31)CC2 [Ivabradine (hydrochloride)] (compound 10 µM),-0.44
6,COc1ccccc1Oc1c(NS(=O)(=O)c2ccc(C)cn2)nc(-c2ccncc2)nc1OC [Avosentan] (compound 10 µM),-0.03
7,C[C@@H](NCCCc1cccc(C(F)(F)F)c1)c1cccc2ccccc12 [Cinacalcet] (compound 10 µM),-5.01
8,C[C@H](CCC(=O)O)[C@H]1CC[C@H]2[C@@H]3CC[C@@H]4C[C@H](O)CC[C@]4(C)[C@H]3C[C@H](O)[C@]12C [Deoxycholic acid] (compound 10 µM),0.02
9,CC(C)NC[C@H](O)COc1ccc(CCOCC2CC2)cc1 [Levobetaxolol (hydrochloride)] (compound 10 µM),-0.39
10,CN(C)CCCN1c2ccccc2CCc2ccc(Cl)cc21 [Clomipramine (hydrochloride)] (compound 10 µM),-1.98
11,CN(C)CCN(Cc1ccccc1)c1ccccn1 [Tripelennamine (hydrochloride)] (compound 10 µM),-0.07
12,N[C@@H](Cc1ccc(O)c(O)c1)C(=O)O (compound 10 µM),-0.94
13,COc1ccc(/C=C/C(=O)Nc2ccccc2C(=O)O)cc1OC [Tranilast (trans-)] (compound 10 µM),0.32
14,CN1[C@@H]2CC[C@H]1C[C@@H](OC(c1ccccc1)c1ccccc1)C2 [Benztropine (mesylate)] (compound 10 µM),1.67
15,Clc1ccc(CCCOCCCN2CCCCC2)cc1 [Pitolisant (hydrochloride)] (compound 10 µM),0.75
16,COc1ccc2cc(OCC3(C(=O)O)CN(C(=O)c4ccc(F)cc4)C3)ccc2c1 (compound 10 µM),-1.13
17,CN(C)CC[C@@H](c1ccc(Cl)cc1)c1ccccn1 [Dexchlorpheniramine (maleate)] (compound 10 µM),0.61
18,N#Cc1cc(NC(=O)C(=O)O)c(Cl)c(NC(=O)C(=O)O)c1 [Lodoxamide] (compound 10 µM),0.92
19,CN(C)CCCN1c2ccccc2Sc2ccc(C(F)(F)F)cc21 [Triflupromazine (hydrochloride)] (compound 10 µM),-0.42

row,SMILES,phospho-S6 immunofluorescence (z-score)
1,Cc1nc(C#Cc2cccnc2)cs1 [MTEP (hydrochloride)] (compound 10 µM),-0.31
2,COc1ccc(/C=C/C(=O)Nc2ccccc2C(=O)O)cc1OC [Tranilast] (compound 10 µM),1.77
3,O=c1ccc2ccc(OCCCCN3CCN(c4cccc5sccc45)CC3)cc2[nH]1 [Brexpiprazole] (compound 10 µM),-5.22
4,O=c1cc(C(Cl)(Cl)Cl)oc2ccc(Cl)cc12 (compound 10 µM),0.54
5,NC(=O)CC[C@H](N)C(=O)O [L-Glutamine] (compound 10 µM),-0.23
6,CCN(CC)CC#CCOC(=O)C(O)(c1ccccc1)C1CCCCC1 (configuration not stated) [Oxybutynin (chloride)] (compound 10 µM),1.35
7,Cc1ccc(C(=O)Nc2ccc(S(=O)(=O)O)c3cc(S(=O)(=O)O)cc(S(=O)(=O)O)c23)cc1NC(=O)c1cccc(NC(=O)Nc2cccc(C(=O)Nc3cc(C(=O)Nc4ccc(S(=O)(=O)O)c5cc(S(=O)(=O)O)cc(S(=O)(=O)O)c45)ccc3C)c2)c1 [Suramin (sodium salt)] (compound 10 µM),0.54
8,"Brc1c(NC2=NCCN2)ccc2nccnc12 [UK 14,304 (tartrate)] (compound 10 µM)",0.91
9,Cc1ccc(F)cc1C(=O)Nc1ccc(C(=O)N2Cc3cccn3Cc3ccccc32)c(Cl)c1 [Lixivaptan] (compound 10 µM),-2.79
10,CN1C2CCCC1CC(NC(=O)c1nn(C)c3ccccc13)C2 (configuration not stated) [Granisetron (Hydrochloride)] (compound 10 µM),1.08
11,CC1(C)O[C@@H]2C[C@H]3[C@@H]4CCC5=CC(=O)C=C[C@]5(C)[C@@]4(F)[C@@H](O)C[C@]3(C)[C@]2(C(=O)CO)O1 [Triamcinolone (acetonide)] (compound 10 µM),-1.69
12,CCNC(=O)[C@@H]1CCCN1C(=O)[C@H](CCCNC(=N)N)NC(=O)[C@H](CC(C)C)NC(=O)[C@@H](CC(C)C)NC(=O)[C@H](Cc1ccc(O)cc1)NC(=O)[C@H](CO)NC(=O)[C@H](Cc1c[nH]c2ccccc12)NC(=O)[C@H](Cc1c[nH]cn1)NC(=O)[C@@H]1CCC(=O)N1 [Leuprolide (Acetate)] (compound 10 µM),0.41
13,CCOC(=O)O[C@]1(C(=O)OCCl)CC[C@H]2[C@@H]3CCC4=CC(=O)C=C[C@]4(C)[C@H]3[C@@H](O)C[C@@]21C [Loteprednol Etabonate] (compound 10 µM),-0.86
14,CC1OC2(CS1)CN1CCC2CC1 (configuration not stated) [Cevimeline (hydrochloride hemihydrate)] (compound 10 µM),0.65
15,CCn1c(=O)c2c(nc(/C=C/c3ccc(OC)c(OC)c3)n2C)n(CC)c1=O [Istradefylline] (compound 10 µM),0.2
16,Clc1ccc2c(c1)CCc1cccnc1C2=C1CCNCC1 [Desloratadine] (compound 10 µM),-0.48
17,Cc1ccc(Sc2ccccc2N2CCNCC2)c(C)c1 [Vortioxetine (hydrobromide)] (compound 10 µM),-5.79
18,CC(COc1ccccc1)N(CCCl)Cc1ccccc1 (configuration not stated) [Phenoxybenzamine (hydrochloride)] (compound 10 µM),0.33
